Test results as given in PubChem BioAssay AID2289 (National Center for Advancing Translational Sciences (NCATS), 2010).
Hit rate of the full screen: of about 340,000 compounds, about 3,300 (0.97%) were called active. Roughly 9% stayed inconclusive and do not appear here. The call rests on the fitted dose curve; in most records, active means well fitted inhibition curve with a large enough effect; inconclusive means small, poorly fitted or top-dose-only effect, or effect the other way; inactive means flat fitted curve, though single readings scatter. The list shows a part of the results.

test: qHTS Assay for Modulators of miRNAs and/or Inhibitors of miR-21; conditions: HeLa miR-21-FLuc reporter, luciferase luminescence, 48 h; actives lower the signal; further: nearly all actives have a fitted effect of over 55% in size
Procedure, shortened: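 HeLa cells endogenously expressing miR-21, stably carrying CMV-driven firefly luciferase with a downstream miR-21 binding site, 2000 cells/well. Titrations up to approximately 40 uM, 48 hours; luciferase luminescence read.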
Potency means the concentration at half of the fitted maximal effect.

Compound | Potency
COc1ccc(C(=O)NCCSC2CCCCC2)cc1 | 7.36 µM (active)
CC1CCCCN1C(=O)c1cc2c(=O)n3ccccc3nc2s1 (configuration not stated) | 16.5 µM (active)
CC1CCN(C(=O)c2cc(-c3ccco3)on2)CC1 | 3.69 µM (active)
Cc1cc(C)cc(Nc2ccc(C(=O)O)cc2N)c1 | 18.5 µM (active)
Cc1cccc(NC(=O)c2sc3nc(N)c(C#N)cc3c2N)c1 | 4.14 µM (active)
COc1cccc(-c2ccc3c(N)c(C(=O)Nc4cc(F)ccc4F)sc3n2)c1 | 11.7 µM (active)
CCCc1cc(C(=O)Nc2ccc(CC)cc2)no1 | 5.21 µM (active)
Cn1c(C(=O)N2CCc3ccccc3C2)cc2oc3ccccc3c21 | 10.4 µM (active)
Cc1occc1C(=O)N/N=C/c1ccc(Br)s1 | 6.56 µM (active)
CC(=O)Nc1nnc(COc2ccc(Cl)cc2)s1 | 3.29 µM (active)
Clc1ccc(N/N=C/c2ccncc2)cc1Cl | 8.26 µM (active)
COC(=O)/C(=C/c1cccc([N+](=O)[O-])c1)NC(=O)c1ccc(OC)cc1 | 5.21 µM (active)
CC1CCN(C(=O)c2cc3c(=O)n4ccccc4nc3s2)CC1 | 14.7 µM (active)
CCOc1ccc(C2=NC(c3ccc(OC)cc3)=Nc3ccc(Cl)cc3N2)cc1 | 18.5 µM (active)
Cc1ccc(NC(=O)Nc2ccc3c(c2)OCO3)nc1 | 2.33 µM (active)
COc1cccc(Nc2nc(N)nc(C(F)(F)F)n2)c1 | 18.5 µM (active)
Cc1ccc(NC(=O)NCc2c(C)nn(C)c2C)cc1Cl | 5.21 µM (active)
O=C(c1ccncc1)N1N=C(c2ccc(Cl)cc2)CC1c1ccccc1O (configuration not stated) | 6.56 µM (active)
COc1ccc(NC(=S)N/C(=N/CS(=O)(=O)c2ccccc2)c2ccccc2)cc1 | 5.21 µM (active)
Clc1ccccc1-c1nc2ccccc2[nH]1 | 1.31 µM (active)
COc1ccc(CNc2nc3ccccc3n2C)c(O)c1 | 1.17 µM (active)
Cn1c(CSc2nc3ccccc3s2)nc2ccccc21 | 4.14 µM (active)

Compound | Potency
O=C(Nc1ccccc1F)c1ccc(Cn2cc(Cl)cn2)cc1 | 10.4 µM (active)
COc1cc(SC)ccc1C(=O)NCCOc1ccccc1Cl | 2.93 µM (active)
Cc1nc2ccccc2nc1N/N=C/c1ccc(O)cc1 | 18.5 µM (active)
COc1ccc(NC(=S)Nc2ccccn2)cc1 | 2.93 µM (active)
c1ccc(-c2cc(-c3ccccc3)[nH]n2)cc1 | 1.65 µM (active)
Cc1nc(Cl)cc(N/N=C/c2ccc(O)cc2)n1 | 18.5 µM (active)
Nc1nn2cc(-c3ccccc3)nc2c2ccccc12 | 0.521 µM (active)
Cc1cc(OCc2cn3cccnc3n2)ccc1Cl | 7.36 µM (active)
c1csc(-c2nc3ccccc3s2)c1 | 5.85 µM (active)
C=CCN1C(=O)C(=O)N(Cc2nc3ccccc3s2)C1=O | 11.7 µM (active)
Cc1ccc(-c2nc3c4ccccc4[nH]c(=O)n3n2)cc1 | 1.65 µM (active)
CC/C(=N/NC(=O)c1ccccc1)c1ccc(OCCN2CCOCC2)cc1 | 2.93 µM (active)
Cc1nc2c(-c3ccccc3)cnn2c(N2CCOCC2)c1C | 2.33 µM (active)
COc1ccccc1C(=O)N/N=C/c1cnc2ccccc2n1 | 11.7 µM (active)
CCN(C(=O)c1cc2c(=O)n3ccccc3nc2n1C)C1CCCCC1 | 11.7 µM (active)
O=C(O)c1cnn(-c2nc(-c3ccc(F)cc3)cs2)c1C(F)(F)F | 14.7 µM (active)
Cc1cc(C)n(-c2nnc(NC34CC5CC(CC(C5)C3)C4)nn2)n1 | 5.21 µM (active)
S=C(Nc1ccccc1)c1nc2ccccc2s1 | 2.07 µM (active)
O=C(NNc1nc2ccccc2s1)Nc1ccccc1 | 4.65 µM (active)
COc1ccc(CN=C(C)c2c(C(F)(F)F)[nH]n(-c3nc4ccccc4s3)c2=O)cc1 | 7.36 µM (active)
O=C1NC(=S)N/C1=C/c1cccc2ccccc12 | 14.7 µM (active)
COc1ccc(NC(=S)N2CCc3ccccc32)cc1OC | 16.5 µM (active)

Compound | Potency
Cn1c(NC(=O)c2cccc(Cn3cc(Cl)cn3)c2)nc2ccccc21 | 4.65 µM (active)
CC(=O)Nc1ccc(-c2nc3ccc(NC(C)=O)cc3o2)cc1 | 3.69 µM (active)
CCOC(=O)NC(=O)CSc1nc(-c2ccc(C)c(C)c2)cn1-c1ccccc1 | 6.56 µM (active)
Cc1nc2cc(Cl)c(Cl)cc2nc1C | 16.5 µM (active)
Cc1cc(=O)oc2cc(NC(=O)c3ccccc3OC(F)F)ccc12 | 8.26 µM (active)
COc1ccc(NC(=O)CSc2nc(SC)ns2)cc1 | 6.56 µM (active)
Cc1ccc(-c2nc(C#N)c(NCC3CCCO3)o2)cc1 (configuration not stated) | 13.1 µM (active)
Brc1c(CSc2nc3ccccc3s2)nc2ncccn12 | 3.29 µM (active)
O=C(O)c1cnn(-c2nc(-c3ccc(Br)cc3)cs2)c1C(F)(F)F | 11.7 µM (active)
Cc1ccc(NC(=O)OCc2cccs2)cc1 | 1.31 µM (active)
CCOc1ccc(NC(=O)NC2CCCCCCC2)cc1 | 2.93 µM (active)
CC(=O)c1ccc2c(c1)Cc1cc(C(C)=O)ccc1-2 | 1.85 µM (active)
Cc1ccc(Nc2ncnc3sc(C)c(C)c23)cc1 | 14.7 µM (active)
Nc1nc(Nc2ccc(Cl)cc2Cl)nc(C(F)(F)F)n1 | 6.56 µM (active)
COc1ccc(CNc2nc(-c3ccccc3)nn2C(=O)c2ccc([N+](=O)[O-])cc2)cc1 | 14.7 µM (active)
COc1cc(OC)c(NC(=O)CCCn2nc(C)c3sc4ccccc4c3c2=O)cc1Cl | 11.7 µM (active)
C=CCOc1c(Br)cc(/C=N/Nc2ccc(C(=O)O)cc2)cc1OCC | 2.93 µM (active)
COc1c(O)cc2oc(-c3ccc(O)cc3)cc(=O)c2c1O | 2.33 µM (active)
Cc1ccc(-c2cn(-c3ccccc3)c(SCC(=O)NC3CCS(=O)(=O)C3)n2)cc1C (configuration not stated) | 7.36 µM (active)
Cc1ccc(Oc2ncnc3sccc23)cc1 | 14.7 µM (active)
COc1cccc(C(=O)Nc2ccc3c(c2)C(=O)c2ccccc2C3=O)c1 | 2.93 µM (active)
Cc1nn(Cc2c(F)c(F)c(F)c(F)c2F)c(C)c1NC(=O)c1cccc(COc2ccc(Cl)cc2)c1 | 7.36 µM (active)

Compound | Potency
O=C1N/C(=C\c2nc3ccccc3s2)c2ccccc21 | 0.0736 µM (active)
Cc1ccc(OCCn2cnc3c(N)ncnc32)cc1 | 16.5 µM (active)
CC(C)(C)c1ccc(/C=N/NC(=O)C2CCCC2)cc1 | 16.5 µM (active)
O=C(O)c1cc(N/N=C/c2cccnc2)ccc1Cl | 14.7 µM (active)
O=C(NNc1nc2cc3c(cc2s1)OCCO3)c1ccccc1 | 14.7 µM (active)
CCN(CC)C(=O)c1sc2nc(-c3ccccc3)ccc2c1N | 1.47 µM (active)
CCn1c(SCC(=O)O)nnc1-c1ccccc1OC | 3.29 µM (active)
Cc1cc(C(=O)COC(=O)c2ccco2)c(C)n1Cc1ccco1 | 4.65 µM (active)
Nc1nnc(-c2ccc(Cl)cc2Cl)s1 | 8.26 µM (active)
Cc1ccccc1NC(=O)c1ccc2c(c1)N(C)CCS2 | 3.69 µM (active)
COc1ccccc1C(=O)Nc1nc2cc3c(cc2s1)OCO3 | 0.736 µM (active)
C=CCn1c(C)cc(C(=O)COC(=O)c2ccc(N)c([N+](=O)[O-])c2)c1C | 1.85 µM (active)
CC1CN(C(=O)N2CCC(C(=O)NCc3cccs3)CC2)c2ccccc2O1 (configuration not stated) | 1.47 µM (active)
Cc1cc(C(=O)COC(=O)c2cc(Cl)ccc2N)c(C)n1Cc1ccco1 | 2.93 µM (active)
O=C(NC(=S)Nc1ccc2c(c1)C(=O)c1ccccc1C2=O)c1ccc(F)cc1 | 2.93 µM (active)
COc1ccc(C(=O)CCNc2cccc(Cl)c2)cc1 | 7.36 µM (active)
O=C(Nc1ccc(-c2nc3cc(Cl)ccc3o2)cc1)C1CCCO1 (configuration not stated) | 0.656 µM (active)
CNc1cccc2c1C(=O)c1ccccc1C2=O | 11.7 µM (active)
O=C(Nc1ccc(N2CCCC2)cc1)c1cccc(Cl)c1 | 0.329 µM (active)
COc1cccc(C(=O)Nc2nnc(-c3ccccc3)s2)c1 | 0.826 µM (active)
CCn1nccc1C(=O)Nc1ccc(Cl)c(Cl)c1 | 8.26 µM (active)
COc1ccccc1C(=O)COC(=O)c1ccc(N(C)C)cc1 | 3.29 µM (active)

Compound | Potency
COc1ccc(/C=C2\Cc3ccccc3C2=O)cc1OC | 14.7 µM (active)
COc1ccc(-c2cc(=Nc3ccc(C(=O)O)cc3)c3cc(C)ccc3o2)cc1 | 2.07 µM (active)
CC(=O)c1sc(Nc2nc3cc4c(cc3s2)OCO4)nc1C | 1.85 µM (active)
O=C(Nc1cccc(Cl)c1)OCc1ccccn1 | 6.56 µM (active)
Cc1ccsc1C(=O)NCCc1c[nH]c2ccccc12 | 14.7 µM (active)
Cc1ccccc1-c1nnc(-c2ccc(Cl)cc2)o1 | 2.07 µM (active)
COc1ccc(OCCSc2nc(N)cc(N)n2)cc1 | 3.29 µM (active)
CCCCOC(=O)Oc1ccc2c(=O)c(Oc3cccc(C)c3)coc2c1 | 18.5 µM (active)
Cc1cc(C(=O)CN2C(=O)NC3(CCCCC3C)C2=O)c(C)n1Cc1cccs1 (configuration not stated) | 5.21 µM (active)
Cc1c(-c2ccc(Br)cc2)nc2ccccn12 | 1.47 µM (active)
CCOC(=O)c1sc2nc(-c3ccccc3)ccc2c1N | 0.0927 µM (active)
CCCSc1nsc(NC(=O)CC)n1 | 0.521 µM (active)
CSc1nc2ccc(NC(=O)c3ccco3)cc2s1 | 1.47 µM (active)
CCOC(=O)c1sc2nc(-c3cccnc3)ccc2c1N | 0.369 µM (active)
Nc1cc(N)nc(SCCOc2ccccc2F)n1 | 14.7 µM (active)
O=C1CCC(=O)N1c1ccc(-c2nc3ccccc3s2)cc1 | 0.521 µM (active)
Clc1cc2nc(-c3cccnc3Cl)[nH]c2cc1Cl | 1.04 µM (active)
Fc1ccc2nc(Nc3nc4cc5c(cc4s3)OCO5)sc2c1 | 1.65 µM (active)
CC(C)c1cc(C(N)=O)c(NC(=O)c2cccc(COc3ccc(Cl)cc3)c2)s1 | 0.585 µM (active)
